# From the supplement of paper PMC12297408
# Values joined by “and” are separate entries in the source; they are usually repeats but may differ in a detail not shown here. Identical values can stand only once. Counter-ions that a name gives are not always drawn. Values without a mark were called inactive.
# System: Plasmodium falciparum NF54/iGP1_RE9H ulg8 stage V gametocytes
# Assay: gametocyte viability (luciferase signal relative to DMSO control) (% of DMSO control); higher = less gametocytocidal activity, active = 50 or less
# Details: concentration: 1 µM; exposure time: 72 h
# In short: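 Compounds from 10 mM DMSO stocks were spotted at nanolitre scale into 96-well plates, and day-12 stage V NF54/iGP1_RE9Hulg8 gametocytes (~2.5% gametocytemia, 3% hematocrit; medium with 0.5% Albumax II) were added to reach 10 µM or 1 µM, one well per concentration. The plates were kept at 37 °C for 72 h. Luminescence was then read on an IVIS Lumina II after mixing 90 µl of culture with 10 µl D-luciferin (30 mg/ml). Viability values are relative to the plate's mean DMSO vehicle signal.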
row,SMILES,gametocyte viability
1,CC[C@@H]1C(=O)N(C)c2cnc(Nc3ccc(C(=O)NC4CCN(C)CC4)cc3OC)nc2N1C1CCCC1,80.6
2,COc1cccc2cc(-c3nc([C@H]4CC[C@H](C(=O)O)CC4)n4ncnc(N)c34)[nH]c12,108
3,S=C(NCc1ccc2c(c1)OCO2)N1CCN(c2ncnc3c2oc2ccccc23)CC1 [Amuvatinib (MP-470)],98.1
4,Cc1cc(Nc2nc(N[C@@H](C)c3ncc(F)cn3)ncc2Cl)[nH]n1,97.5

# Same assay, conditions: concentration: 10 µM; exposure time: 72 h
row,SMILES,gametocyte viability
1,CC1(C)CNc2cc(NC(=O)c3cccnc3NCc3ccncc3)ccc21 [Motesanib Diphosphate],97.4
2,N#CC(C#N)=C(N)/C(C#N)=C/c1cc(O)c(O)c(O)c1,113
3,O=c1c(O)c(-c2ccc(O)c(O)c2)oc2cc(O)cc(O)c12 [Quercetin (Sophoretin)],108
4,CNC(=O)CN1CCC(Oc2cc3c(Nc4cccc(Cl)c4F)ncnc3cc2OC)CC1,106
5,CNCCNS(=O)(=O)c1cccc2cnccc12,108
6,C=CC(=O)Nc1cccc(Oc2nc(Nc3ccc(N4CCN(C)CC4)cc3OC)ncc2Cl)c1,97.3
7,O=c1cc(-c2cccc3c2Sc2ccccc2S3)oc(N2CCOCC2)c1,107
8,COc1cc2c(N3CCN(C(=O)Nc4ccc(OC(C)C)cc4)CC3)ncnc2cc1OCCCN1CCCCC1 [Tandutinib (MLN518)],91.8
9,CNC(=O)c1cc(Oc2ccc(NC(=O)Nc3ccc(Cl)c(C(F)(F)F)c3)c(F)c2)ccn1 [Regorafenib (BAY 73-4506)],99.1
10,Cn1c(=O)c(F)c(Nc2ccc(I)cc2F)c2c(=O)n(C[C@@H](O)CO)cnc21,114
11,O=C1NC(=O)/C(=C/c2ccc3c(c2)OC(F)(F)O3)S1,106
12,CCN(CCO)CCCOc1ccc2c(Nc3cc(CC(=O)Nc4cccc(F)c4)[nH]n3)ncnc2c1 [Barasertib (AZD1152-HQPA)],93.1
13,CO[C@@H]1[C@H](N(C)C(=O)c2ccccc2)C[C@H]2O[C@]1(C)n1c3ccccc3c3c4c(c5c6ccccc6n2c5c31)C(=O)NC4,95.9
14,Nc1nc2ncnc-2c[nH]1 [2-Aminopurine],103
15,O=S(=O)(c1cccc2c(Cl)cccc12)N1CCCNCC1,90
16,CCCNC(=O)Nc1ccc(Oc2ncnc3cc(OC)c(OC)cc23)cc1Cl,104
17,Nc1ncnc2c1c(I)cn2[C@@H]1O[C@H](CO)[C@@H](O)[C@H]1O [5-Iodotubericidin],113
18,Cn1cnc2c(F)c(Nc3ccc(Br)cc3Cl)c(C(=O)NOCCO)cc21 [AZD6244 (Selumetinib)],105
19,Oc1ccc(-c2nc(-c3ccc(F)cc3)c(-c3ccncc3)[nH]2)cc1,115 and 132
20,COc1cc2ncnc(Nc3cccc(Cl)c3)c2cc1OC,104

row,SMILES,gametocyte viability
1,Nc1cc(C(F)(F)F)c(-c2cc(N3CCOCC3)nc(N3CCOCC3)n2)cn1,98.6
2,O=Nc1c(-c2c(O)[nH]c3ccccc23)[nH]c2ccccc12 [Indirubin-3'-monooxime],86.8
3,Fc1cc(-c2cccc3ncc(-c4cnn(C5CCNCC5)c4)nc23)cc(F)c1CN1CCOCC1,80
4,Cc1ccc(Nc2nccc(N(C)c3ccc4c(C)n(C)nc4c3)n2)cc1S(N)(=O)=O [Pazopanib HCl],109
5,NCCNS(=O)(=O)c1cccc2cnccc12,107
6,COc1cc2ncc(-c3ccccc3)nc2cc1OC,91.9
7,Nc1ncnc2c1c(-c1cccc(OCc3ccccc3)c1)cn2C1CC(CN2CCCC2)C1 (centres undefined),84
8,COc1ccc(-c2ccc3c(N4CCOC[C@@H]4C)nc(N4CCOC[C@@H]4C)nc3n2)cc1CO,78.9
9,O=C1Cc2c([nH]c3ccc(Br)cc23)-c2ccccc2N1 [Kenpaullone],16.3 (active)
10,Cc1cn(-c2cc(NC(=O)c3ccc(C)c(Nc4nccc(-c5cccnc5)n4)c3)cc(C(F)(F)F)c2)cn1 [Nilotinib (AMN-107)],107
11,Cc1c(NC(=O)OC[C@@H]2COCCN2)cn2ncnc(Nc3ccc4c(cnn4Cc4cccc(F)c4)c3)c12,96
12,N#Cc1c(O)c2c(-c3ccc(-c4ccccc4O)cc3)csc2[nH]c1=O,105
13,N#C/C(=C\c1ccc(O)c(O)c1)C(=O)Nc1ccccc1,104
14,O=c1cc(N2CCOCC2)oc2c(-c3ccccc3)cccc12,103 and 92
15,CNC(=O)c1cc(COc2nnc(Nc3ccc(Cl)cc3)c3ccoc23)ccn1 [Telatinib (BAY 57-9352)],115
16,CC(C)n1cnc2c(NCc3ccccc3)nc(NCCO)nc21 [N9-isopropyl-olomoucine],91
17,CC[C@@H]1C(=O)N(C)c2cnc(Nc3ccc(C(=O)NC4CCN(C)CC4)cc3OC)nc2N1C1CCCC1,63.5
18,COc1cccc2cc(-c3nc([C@H]4CC[C@H](C(=O)O)CC4)n4ncnc(N)c34)[nH]c12,109
19,S=C(NCc1ccc2c(c1)OCO2)N1CCN(c2ncnc3c2oc2ccccc23)CC1 [Amuvatinib (MP-470)],110
20,Cc1cc(Nc2nc(N[C@@H](C)c3ncc(F)cn3)ncc2Cl)[nH]n1,95.5
